Screening results deposited in PubChem BioAssay by several laboratories.
Most compounds without a hit are left out; they make up all but 5.3% or so of the library.
HIF activator – HIF pathway transcriptional activation; U2OS HRE-luciferase reporter, luminescence; normalized: DMSO 0%, desferrioxamine 100%; activation, % at 7.5 µM (by protocol); 300,000 compounds, 0.32% hits; AID 1910;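 active means mean activation of at least 10% of the iron chelator positive control signal, with at least half of replicates also reaching 10%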
SUMO Mot1 rescue – blocks SUMOylation pathway, rescuing yeast Mot1-301 growth. AID 2716. growth rescue, % at 18.8 µM. S. cerevisiae Mot1-301 growth rescue, ATP luminescence, 38.5C; percent above DMSO median, 100 means doubled. 320,000 compounds, 1% hits;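 active means every valid replicate shows activation above 250% relative to neutral control wells; inactive means the rest, any valid replicate at or below 250%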
ALR inh – blocks human ALR sulfhydryl oxidase activity. purified ALR, DTT oxidation, H2O2 HRP-luminol luminescence. inhibition, % (no concentration beside the values). 290,000 compounds, 3.8% hits. AID 485317;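 active means mean replicate inhibition above about 79%, with every replicate also reaching it, limit read from the data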
Target sequence (P55789 whole entry, looked up): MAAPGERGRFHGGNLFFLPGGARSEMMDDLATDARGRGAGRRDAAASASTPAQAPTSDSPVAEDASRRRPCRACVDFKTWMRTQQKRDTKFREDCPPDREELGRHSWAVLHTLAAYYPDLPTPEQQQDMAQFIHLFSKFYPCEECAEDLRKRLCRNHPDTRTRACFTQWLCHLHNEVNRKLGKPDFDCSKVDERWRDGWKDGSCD
M18AAP inhibitor – blocks P. falciparum M18 aspartyl aminopeptidase | recombinant PfM18AAP, H-Glu-NHMec fluorogenic cleavage | inhibition, % at 7.35 µM | 290,000 compounds, 1.2% hits | AID 1822;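 active means inhibition above the campaign mean inhibition over all tested compounds plus 3 SD, cut at about 28% in these data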
Numbers stand for hits; - = inactive; ? = inconclusive; . = no result shown.

SMILES | HIF activator | SUMO Mot1 rescue | ALR inh | M18AAP inhibitor
CN(C)c1ccc(/C=C(\C#N)C(=O)NCc2ccco2)cc1 | - | - | . | -
Cc1no[n+]([O-])c1COc1cccc(/C=N/Nc2nncn2N)c1 | - | - | - | 28.3
COC(=O)c1cc(Cl)cc(Cl)c1OS(=O)(=O)N(C)C | - | - | 99 | -
O=C(COC(=O)c1sc2ccccc2c1Cl)Nc1ncc(Cl)cc1Cl | - | . | - | -
O=C(CNC(=O)c1cccc(OC(F)F)c1)OCc1cc(=O)n2cc(Br)ccc2n1 | - | - | . | -
COc1cccc(-c2nc(CS(=O)CC(=O)O)c(C)o2)c1 (centres undefined) | - | - | 99 | -
CC(=O)c1cn(C2OC(CO)C3OC(C)(C)OC32)c(=O)n(C)c1=O (centres undefined) | - | - | - | .
CSc1cccc(NC(=O)Nc2nc3c(C)cccc3s2)c1 | - | - | - | -
O=C(COC(=O)/C=C/c1cccc(Br)c1)NCCc1ccccc1 | - | - | - | .
COc1ccc(-c2nc(CSCC(=O)NCCCN3CCCC3=O)c(C)o2)cc1OC | - | - | 97.5 | -
Cc1cc(=O)[nH]c(SCC(=O)Nc2ccc(F)cc2)c1C#N | - | - | 91 | -
O=C(NC1CCCCCC1)c1ccc(Br)o1 | - | - | - | -
COc1ccc(NC(=O)CN(C)C(=O)CCNC(=O)c2ccccc2OC)cc1 | - | - | - | .
CCS(=O)(=O)C1=NN2C(=N)/C(=C\c3ccc(OS(=O)(=O)c4ccccc4)cc3)C(=O)N=C2S1 | - | - | ? | -
O=C(O)c1ccccc1-c1c2cc(I)c(=O)c(I)c-2oc2c(I)c(O)c(I)cc12 | . | - | 82 | .
NS(=O)(=O)c1cccc(NS(=O)(=O)c2cccc(C(F)(F)F)c2)c1 | - | - | - | -
COc1cccc(C=O)c1OCCCOc1cccc2cccnc12 | - | - | 97 | -
CC(C)(C)NC(=O)CN(Cc1cccs1)C(=O)CNS(=O)(=O)c1ccc(F)cc1 | - | - | - | -
O=C(OCCN1CCN(C2=NS(=O)(=O)c3ccccc32)CC1)c1cccc(Br)c1 | - | - | . | -
CC(=O)c1cc2c(cc1NC(=O)C1CCC1)OCO2 | - | - | - | -
COc1ccc(N(C)S(=O)(=O)c2cccc(C(=O)OCC(=O)N(C)c3ccccc3)c2)cc1 | . | - | - | .
Cc1ccccc1C(=O)NNC(=O)C1CCN(C(=O)Nc2ccccc2)CC1 | - | 342 | - | .
Cc1ccc(-c2nc3cnccn3c2Nc2ccccc2)o1 | - | - | 98 | .
COc1ccc(-c2coc3cc(O)ccc3c2=O)cc1O | - | - | 77 | -
COc1cc(OC)c(NC(C)C(=O)NCc2ccccc2)cc1Cl (centres undefined) | - | - | 94 | -
SMILES | HIF activator | SUMO Mot1 rescue | ALR inh | M18AAP inhibitor
O=C(CN1CCN(Cc2ccc(Cl)cc2)CC1)N/N=C/c1ccccc1F | - | - | - | -
O=C(/C=C/c1ccccc1)c1ccc2c(c1)OCCCCO2 | - | - | - | -
CCCCN(C(=O)CCCc1nc2ccccc2c(=O)[nH]1)c1c(N)n(CC(C)C)c(=O)[nH]c1=O | . | - | - | .
CCOc1cc(/C=C(/C#N)c2nc3ccccc3[nH]2)ccc1Oc1ccc([N+](=O)[O-])cn1 | - | - | - | -
Cc1nnc(Sc2cc(C(=O)NC3CC3)c3ccccc3n2)s1 | - | - | - | -
Cc1cc(NC(=O)Nc2cccc(C)c2C)no1 | - | - | 99.3 | -
O=C(CNC(=O)c1ccccc1Br)N/N=C/c1cc(Br)ccc1O | 21 | - | . | -
COC1=C/C(=C/c2c(N)n3nc(CC(=O)N4CCCCC4)sc3nc2=O)C=CC1=O | - | - | 100 | -
NS(=O)(=O)c1ccc(CNC(=O)CNC(=O)c2ccc(F)cc2)cc1 | - | - | . | -
O=C1CC(N2CCN(c3ccccc3)CC2)C(=O)N1CCc1ccccc1 (centres undefined) | - | - | 95 | -
O=C(CSc1nc2ccccc2[nH]1)NC1CCCC1 | - | - | - | -
O=c1cc(-c2ccc(O)c(O)c2)oc2cc(O)c([C@@H]3O[C@H](CO)[C@@H](O)[C@H](O)[C@H]3O)c(O)c12 | . | - | 98.6 | .
CCN1C(=O)[C@@H]2[C@@H](c3ccc(-c4ccc5c(c4)OCO5)c(OC)c3)N3CCC[C@@]3(C(=O)OC)[C@@H]2C1=O | . | - | - | .
CCc1cccc(NC(=O)CS(=O)Cc2nc(-c3ccc(C)cc3)oc2C)c1 (centres undefined) | - | - | 99 | -
C/C(=N\Nc1cccc(C(=O)O)c1)c1cc2ccccc2o1 | - | - | 99 | -
Cc1cccc(C)c1N1CCN(S(=O)(=O)c2ccccc2)CC1 | - | - | - | -
CCC(=O)/C=C1\Sc2ccc(OC)cc2N1CCO | - | - | . | 29.5
Cc1[nH]nc(SCC(=O)NCc2ccc(Cl)cc2)c1[N+](=O)[O-] | - | - | - | -
Nc1nc(SCC(=O)Nc2ncc(C(F)(F)F)cc2Cl)n[nH]1 | - | - | - | 28
O=C(C1CCCN(S(=O)(=O)c2ccc(F)cc2)C1)N1CCCCC1 (centres undefined) | - | - | - | -
